Laboratory results reported in PubChem BioAssay AID1259343 (VanderVen Lab, College of Veterinary Medicine, Cornell …, 2017).
The whole screen tested about 6,200 compounds, of which about 2,900 (47%) were called active. Cut-off read from the data, not from the text of the source: active = inhibition above about 50%; inactive = the rest. So high a share suggests a set chosen from earlier hits. Some of the results follow.

assay: Mycobacterium tuberculosis growth inhibition, primary screen (AID 1259343); details: inhibition: at 10 µM, stronger effect = higher value; outcome: 10 uM

Row | Compound | inhibition
1 | CCOP1(=S)C(=C2N(C)c3ccccc3C2(C)C)C=NN1c1ccccc1 (centres undefined) | 27.1% (inactive)
2 | Fc1ccc(Nc2ccc3ccccc3n2)cc1Cl | 22.7% (inactive)
3 | CC(C)NS(=O)(=O)CCCOc1ccc2c(c1)OCO2 | 50.3% (active)
4 | CC(=NOCc1cccc(CON=C(C)c2ccccc2)c1)c1ccccc1 | 86.9% (active)
5 | Clc1ccccc1CSc1nnc(-c2ccc3c(c2)OCO3)o1 | 1.82% (inactive)
6 | COc1ccc(CC2CCN(C(=O)Nc3cccc(F)c3)CC2)cc1 | 74.8% (active)
7 | Cc1cc(N2CCNCC2)nc(-c2ccc(C(F)(F)F)cc2)n1 | 82% (active)
8 | O=C(c1cc(COc2cncc(Cl)c2)on1)N(CCO)Cc1cccs1 | 89.6% (active)
9 | CCOc1ccccc1CSc1nc2ccsc2c(=O)n1C | 102% (active)
10 | Cc1cccc(-c2ccc(NC(=O)C3CCN(C(=O)c4ccncc4)CC3)cc2)c1 | inactive
11 | CC(NC(=O)c1cccs1)c1ccc(Cl)s1 (centres undefined) | -37.7% (inactive)
12 | N#CC(=C(O)CC12CC3CC(CC(C3)C1)C2)c1nc2ccccc2s1 | 21.6% (inactive)
13 | CCCc1nc2c(c(=O)c3ccccc3n2C)c(=O)n1CCc1ccccc1 | -32.5% (inactive)
14 | CC(C)c1ccc(C(N)=S)cc1 | 99.7% (active)
15 | c1ccc(-c2nc3c(ccc4ccccc43)[nH]2)nc1 | 96.1% (active)
16 | O=C(Nn1cnc2ccccc21)c1ccccc1SC1CCS(=O)(=O)C1 (centres undefined) | -8.68% (inactive)
17 | Fc1ccc(F)c(-c2csc(Nc3ccc4c(c3)OCCO4)n2)c1 | 22.8% (inactive)
18 | COCc1ccc(C(=O)N2CCCC(Nc3ccc(C(C)C)cc3)C2)s1 (centres undefined) | 21.9% (inactive)
19 | O=C(CN(Cc1ccccc1)C(=O)c1ccc(Cl)c(Cl)c1)Nc1cc(-c2ccccc2)nn1-c1ccc(F)cc1 | -13.3% (inactive)
20 | O=C(Nc1n[nH]c(=S)s1)c1cccs1 | 103% (active)
21 | COc1ccc(-c2ccc(C(=O)NS(C)(=O)=O)c(F)c2)c(F)c1 | 55.6% (active)
22 | O=C1OCC(CO)(CO)N=C1NNc1cc(Cl)ccc1Cl | 91.9% (active)
23 | CCOC(=O)N1CCN(C(=O)c2cc(COc3ccc(C)c(C)c3)on2)CC1 | 74.9% (active)
24 | CCc1c(C)nc(-n2nc(C)cc2NC(=O)c2cccc(C)c2)[nH]c1=O | 101% (active)
25 | Cc1ccc(Nc2nnc(SCC(C)C)s2)cc1 | 94.1% (active)
26 | O=c1nc(/C=C/c2ccc(Br)cc2)cc(C(F)(F)F)[nH]1 | 100% (active)

Row | Compound | inhibition
27 | Cc1ccccc1C1c2ccsc2CCN1C(C)C(=O)N1CCCN(S(=O)(=O)c2ccc(C(C)(C)C)cc2)CC1 (centres undefined) | 77.4% (active)
28 | CCc1nnc(N/N=C\c2cc(Cl)c(OCc3ccccc3F)c(OC)c2)n1N | 51.4% (active)
29 | Clc1ccc(OCCOC2OCCOC2OCCOc2ccc(Cl)cc2)cc1 (centres undefined) | 76.8% (active)
30 | COc1cccc(-c2ccc(=O)n(Cc3cccc(F)c3)n2)c1 | 22.1% (inactive)
31 | FC(F)(F)c1ccc(Sc2ncccn2)nc1 | -12% (inactive)
32 | Fc1ccccc1CC1CCN(Cc2nc(-c3cccs3)no2)CC1 | 83.9% (active)
33 | CCc1cnc(N2CC[C@@H](c3ccc4ccccc4c3)[C@H](O)C2)nc1 | 86.1% (active)
34 | O=C1OCC(CO)(CO)N=C1NNc1ccc([N+](=O)[O-])cc1 | -25.1% (inactive)
35 | O=C(Nc1nnc(-c2ccc3c(c2)OCCO3)o1)c1cccc2ccccc12 | 98.7% (active)
36 | CC(CNC(=O)CCc1nnc(CCC2CCCCC2)o1)c1ccccc1 (centres undefined) | 57.9% (active)
37 | O=C(O)c1cc(-c2ccc(Cl)c(Cl)c2)ns1 | 90% (active)
38 | c1nc(NC2CC3CC2C2CCCC32)c2sccc2n1 (centres undefined) | 30.1% (inactive)
39 | Cc1ccc(-n2c(SCC(=O)N3CCNC3=O)nc3sc4c(c3c2=O)CCC4)c(C)c1 | 91.2% (active)
40 | CCc1c(C)nc(-n2nc(C)cc2NC(=O)c2ccccc2SC)[nH]c1=O | 100% (active)
41 | CC(=O)Nc1cccc(OCc2ccc(F)cc2)c1 | 92.5% (active)
42 | CC(C)C1=CC2=CC[C@H]3[C@](C)(CO)CCC[C@]3(C)C2CC1 (some centres undefined) | 82.5% (active)
43 | Cc1ccc2nc(-c3cccc(N)c3C)oc2c1 | 42.1% (inactive)
44 | N#Cc1cnc(NCc2ccc(N3CCOCC3)c(F)c2)c(Cl)c1 | 5.19% (inactive)
45 | CCc1c(C)nc(-n2nc(C)cc2NC(=O)c2cc(C(F)(F)F)cc(C(F)(F)F)c2)[nH]c1=O | -3.31% (inactive)
46 | Cc1cc(=O)[nH]c(-n2nc(C)cc2NC(=O)C(C)C)n1 | 100% (active)
47 | CSc1nc2ccc(N=Cc3c[nH]c4ccccc34)cc2s1 | 95.1% (active)
48 | Nc1ccc(-c2nc3cc(Cl)ccc3o2)cc1 | 90.3% (active)
49 | CC(Sc1nnc(-c2ccc(Br)cc2)o1)C(N)=O (centres undefined) | 86% (active)
50 | O=C(Nc1nccs1)C1CCN(c2ccc(C(F)(F)F)cn2)CC1 | 18.4% (inactive)
51 | S=c1nn[nH]n1-c1cccc(Cl)c1 | 10% (inactive)
52 | O=C(NCc1ccc(Cl)s1)c1ccc(Br)o1 | -14.3% (inactive)

Row | Compound | inhibition
53 | CC(C)(C)C(=O)/C=c1/[nH]c(=O)/c(=C/c2ccc(F)c(Br)c2)s1 | 101% (active)
54 | COC(=O)[C@H]1[C@H]2C[C@@H]3c4[nH]c5cc(OC)ccc5c4CCN3C[C@H]2C[C@@H](OC(=O)c2cc(OC)c(OC)c(OC)c2)[C@@H]1OC | 45.9% (inactive)
55 | CCOc1ccc(C(=O)Nc2cc(C)nn2-c2nc(C)c(CC)c(=O)[nH]2)cc1OCC | -21.9% (inactive)
56 | O=[N+]([O-])c1cnc(Nc2cccc(O)c2)c([N+](=O)[O-])c1 | 75.9% (active)
57 | Cc1cc(=O)[nH]c(-n2nc(C)cc2NC(=O)c2ccc(C(F)(F)F)cc2)n1 | 98.6% (active)
58 | O=[N+]([O-])c1ccc2[nH]c(O)c(N=Nc3cccc(C(F)(F)F)c3)c2c1 | -6.56% (inactive)
59 | CCN1c2ccccc2N(C)[C@]1(C)c1ccccc1 | 68.3% (active)
60 | CC1CCC(NC(=O)COc2ccccc2Br)CC1 (centres undefined) | 42.5% (inactive)
61 | O=C(NCC1CCCC1)c1csc(Br)c1 | 95.4% (active)
62 | Cc1nc(SCC(=O)c2cccs2)c2c3c(sc2n1)CCCC3 | -1.14% (inactive)
63 | COc1ccc(C2CC(=O)c3cc([N+](=O)[O-])ccc3O2)cc1 (centres undefined) | 96.6% (active)
64 | CC(NC(=O)c1ccc(Oc2ccccc2)cc1)C1CCCO1 (centres undefined) | 92.8% (active)
65 | COc1ccccc1OCCCOc1ccc(C)cc1Br | 34.8% (inactive)
66 | FC(F)(F)c1cccc(Oc2ccc3c(C4CC4)noc3n2)c1 | 70.6% (active)
67 | CC(C)(C)c1cc(C(c2ccncc2)N2CCOCC2)cc(C(C)(C)C)c1O (centres undefined) | 94.5% (active)
68 | COc1cc(-c2c(NC(=O)CC(C)C)oc3c(C)cccc3c2=O)cc(OC)c1OC | -22.3% (inactive)
69 | Oc1c(Br)cc2oc3c(c2c1C=NCc1ccncc1)CCCC3 | 84% (active)
70 | Fc1ccc(Oc2cc(Cl)ncn2)cc1 | 73.1% (active)
71 | COc1ccc(C)cc1CCNC(=O)c1ccsc1 | 26.8% (inactive)
72 | c1ccc(-c2nc(NCCc3ccccn3)c3ccccc3n2)cc1 | -27% (inactive)
73 | O=C(Nc1ccc(-c2ccco2)cc1)C1CCCN(C(=O)CCc2cnccn2)C1 (centres undefined) | -19.9% (inactive)
74 | O=c1c(-c2cccc(Br)c2)[n+]([O-])c2ccccc2n1O | 5.77% (inactive)
75 | CCOc1ccc(-n2c(C)cc(C(=O)COc3cccc(-n4cnnn4)c3)c2C)cc1 | 89.6% (active)
76 | CCOC(=O)c1c(NC(=O)c2c(F)c(F)c(F)c(F)c2F)sc2c1CCN(c1ccc(Cl)nc1)C2 | 61.8% (active)
77 | Cc1ccc(C(O)c2ncc(-c3ccc(Cl)cc3)[nH]2)cc1 (centres undefined) | 36.3% (inactive)
78 | O=C(Nc1ccccc1OCCCc1ccccc1)c1ccccn1 | 22.6% (inactive)

Row | Compound | inhibition
79 | Cc1ccc(S(=O)(=O)NCC(C)n2nc(C)cc2C)cc1 (centres undefined) | 10.1% (inactive)
80 | CCOc1cc2c(cc1CNc1ccc(C#N)cn1)OC(C)C2 (centres undefined) | 19.6% (inactive)
81 | CC(NC(=O)C/C=C/c1cccc(F)c1)C(O)Cc1ccccc1 (centres undefined) | 15.7% (inactive)
82 | Cc1[nH]nc(Nc2ccc(Cl)c(Cl)c2)c1[N+](=O)[O-] | 70.3% (active)
83 | N#CC(C#N)=C1C=C2C=C(N3CCCCCC3)CCC2CC1 (centres undefined) | 73.5% (active)
84 | CN1CCN(CC(O)COc2ccc(C34CC5CC(CC(C5)C3)C4)cc2)CC1 (centres undefined) | 101% (active)
85 | Cc1cc(C)cc(-c2n[nH]c(=S)o2)c1 | 101% (active)
86 | N=c1oc2c([N+](=O)[O-])cc(Cl)cc2cc1-c1nc2ccccc2s1 | -34.4% (inactive)
87 | O=C(CCl)Nc1nc(-c2c[nH]c3ccccc23)cs1 | -41.1% (inactive)
88 | CN(Cc1cccc(C#N)c1)C(=O)c1cc2c(s1)CCCCCC2 | 30.1% (inactive)
89 | N#Cc1ccc(NCc2cc(Br)ccc2F)cc1 | 88.5% (active)
90 | Cc1cc(C)c(C)c(S(=O)(=O)Nc2ccc(F)cc2)c1C | 31.6% (inactive)
91 | O=C(NC(=S)NC1CCCCCCC1)c1ccco1 | 63.9% (active)
92 | CCOc1ccc(NC(=O)c2cncc(Br)c2)cc1F | 44.8% (inactive)
93 | CCOc1ccccc1C(=O)Oc1ccc2ccc(O)cc2c1 | 40.6% (inactive)
94 | CCNC(=S)NN=C(C)c1ccc(Cl)s1 | -2.97% (inactive)
95 | Clc1cccc(CSc2ncnc3c2nnn3Cc2ccccc2)c1 | -28% (inactive)
96 | CC(NC(=O)c1cc2c(s1)-c1ccccc1OC2)c1ccc(Br)cc1 (centres undefined) | -1.38% (inactive)
97 | Clc1cc(Br)ccc1Oc1ncnc2sccc12 | 70.4% (active)
98 | O=[N+]([O-])c1ccc(C(O)CNC(=S)NCc2ccc3c(c2)OCO3)cc1 (centres undefined) | 89.8% (active)
99 | Clc1ccc2nnc(-c3ccc(Br)cc3)n2n1 | 68.1% (active)
100 | CCCc1cc(=O)[nH]c(-n2nc(C)cc2NC(=O)c2cc(C(F)(F)F)cc(C(F)(F)F)c2)n1 | 13.6% (inactive)
101 | CCc1cc(=O)[nH]c(-n2nc(C)cc2NC(=O)c2cccc(C)c2)n1 | 101% (active)
102 | Cc1ccc2c(c1)-c1c(s[s+]c1SCC(=O)c1ccccc1)C(C)(C)N2 | 18.9% (inactive)
103 | O=C1C2=C(Nc3ccccc3S(=O)(=O)C2c2ccc(Cl)cc2)c2ccccc21 (centres undefined) | 66.7% (active)
104 | N#Cc1ccc(OCCn2nccc2-c2ccncc2)cc1 | 61.2% (active)
